Inconclusive results are not listed. Active and inactive are the calls of the source. Unless noted, the call rests on the fitted dose curve; in most records, active means well fitted curve in either direction with a large enough effect (not every such curve was filed as active); inconclusive means small, poorly fitted or top-dose-only effect, or another doubt; inactive means flat fitted curve, though single readings scatter. Where only a bound is given, the exact number is not on record here.

For test [1], the target named is Lysosomal acid glucosylceramidase (Homo sapiens) (UniProt P04062). The test can be described thus: Glucocerebrosidase-p2 (AID 348; in the data active means potency below about 10 µM; further: potency means the concentration at half of the fitted maximal effect). The conditions noted are these: purified GBA, blue fluorogenic substrate, 40 min. Put shortly: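 Compounds titrated from 0.6 nM upwards against 0.2 nM enzyme in pH 5.9 citric acid/KH2PO4, taurocholate, tween-20; blue fluorogenic substrate 80 uM, 40 min room temperature, stopped and read Ex 365/Em 440 for AC50.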

Test [2] deals with Cytochrome P450 1A2 (Homo sapiens) (UniProt P05177). The test can be described thus: p450-cyp1a2 (AID 410; calls by dose curve; further: potency means the concentration at half of the fitted maximal effect;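 on activity change, negative = inhibition: -100% = full effect of reference inhibitor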). Summed up:
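Luminescent readout of luciferin formed from Luciferin-ME by human CYP1A2; data normalized against complete inhibition by 57 uM furafylline. Enzyme 20nM, substrate 100uM at Km, 100mM KPO4 buffer, 60 min reaction at room temperature.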

A short description of test [3]: NFAT Signaling Pathway (AID 444).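 Further: carbachol stimulus at about its EC50 of 1 µM final; on the % scale 0 is the no-effect control and ±100 the full control effect.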 The conditions noted are these: Jurkat NFAT-bla M1, carbachol, beta-lactamase ratio, 5 h; at 7.69 µM (top of the series) unless noted. Summed up:
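Jurkat cells carrying an NFAT-driven β-lactamase reporter and co-transfected muscarinic M1 receptor were treated with compound plus carbachol (1 uM final, an EC50 level) for 5 h at 37 °C. CCF4 loading followed for 1 h at RT; 460/530 nm ratio gave %activity.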

Test [4] can be described thus: Stat Signaling Pathway (AID 446).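 Further: ME-180 cervical cancer cells given 40 pM IL-6 alongside compound; SIE-controlled beta-lactamase reporter measured as 460/530 nm FRET emission ratio; on the % scale 0 is the no-effect control and ±100 the full control effect.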 The conditions noted are these: ME-180 SIE beta-lactamase reporter, IL-6 stimulated, 5 h; at 7.69 µM (top of the series) unless noted. Put shortly:
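Screening format detects activators and inhibitors alike: ME-180 SIE-bla cells stimulated at 40 pM IL-6 for 5 hrs with compound, then dual-emission beta-lactamase read at 405 nm excitation.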

Test [5] concerns the target Glucocorticoid receptor (Homo sapiens) (UniProt P04150). The test can be described thus: GR-GFP Redistribution (AID 450;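 active means compounds whose dose series gives a full or clear partial fitted curve of increased nuclear translocation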; further: potency means the concentration at half of the fitted maximal effect). The conditions noted are these: U2OS GR-GFP nuclear translocation, laser cytometry, 2 h.
For test [6] the target is unchanged. As to the kind of experiment: GR-EFC Redistribution (AID 451; calls by dose curve; further: potency means the concentration at half of the fitted maximal effect). The conditions noted are these: CHO-K1 GR-EFC translocation, beta-gal luminescence, 2 h. Summed up:
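CHO-K1 cells stably expressing nuclear-localized β-gal enzyme acceptor and GR fused C-terminally to the enzyme donor fragment; ligand-driven nuclear translocation restores β-gal by complementation. Compounds titrated up to 46 uM final, 2 h at 37 °C; luminescence read.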

The target in test [7] is Mitogen-activated protein kinase 10 (Mus musculus) (UniProt Q61831). The test can be described thus: JNK3 AlphaScreen Assay (AID 530).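 Further: kinase came from lysate of stimulated human HepG2 cells; signal reports phosphorylation of biotinylated GST-cJun 1-79 at Ser73 with 10 µM ATP; on the % scale 0 is the no-effect control and ±100 the full control effect.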 Summed up:
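Inhibitors reduce antibody binding to phosphorylated biotin-cJun, lowering AlphaScreen luminescence. Lysates from HepG2 cells pre-activated by IL-1beta plus TNF-alpha supplied JNK3; compounds were titrated.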
Background: Bead proximity is the source of the signal in Alpha formats.

The target of test [8] is 3',5'-cyclic-AMP phosphodiesterase 4B (Homo sapiens) (UniProt Q07343). As to the kind of experiment: qHTS Assay for Inhibitors of PDE-IV (AID 607; active means well fitted activation curve with a large enough effect in the main read-out, with a control signal flat, not every such curve was filed as active; further: % of control where 0% means no effect). Put shortly:
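The readout is membrane depolarisation from a cAMP-sensing CNG channel, detected with a potential dye at ex 535/em 590. Cells were HEK293-derived (endogenous PDE-IV) at 1000 cells/well, titrated up to 22.9 uM final.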
(qHTS replaces the single test concentration by a dilution series.)

The target in test [9] is Cytochrome P450 2D6 (Homo sapiens) (UniProt P10635). The test can be described thus: qHTS Assay for Inhibitors and Substrates of Cytochrome P450 2D6 (AID 891; active means well fitted curve in the direction sought with a large enough effect; an effect the other way counts as inactive or inconclusive; further: potency means the concentration at half of the fitted maximal effect; nearly all actives have a fitted effect of over 60% in size). Summed up:
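Human CYP2D6 (5 nM) with 30 uM Luciferin-ME EGE (at Km) in 100 mM KPO4, compound preincubated 10 min, then NADPH regeneration system for 60 min at room temperature. Luciferin read by luminescence; normalized to 1.43 uM quinidine.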

In test [10] the target is Cytochrome P450 3A4 (Homo sapiens) (UniProt P08684). The test can be described thus: qHTS Assay for Activators of Cytochrome P450 3A4 (AID 885; active means well fitted curve in the direction sought with a large enough effect; an effect the other way counts as inactive or inconclusive; further: nearly all actives have a fitted effect of over 65% in size). Put shortly: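 Steps: enzyme/substrate mix dispensed; compound added, 10 min RT; NADPH regeneration solution added, 60 min RT; luciferin detection buffer stops reaction; 20 min later luminescence measured.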
Chain of Cytochrome P450 3A4 (Homo sapiens) (P08684 whole entry, looked up): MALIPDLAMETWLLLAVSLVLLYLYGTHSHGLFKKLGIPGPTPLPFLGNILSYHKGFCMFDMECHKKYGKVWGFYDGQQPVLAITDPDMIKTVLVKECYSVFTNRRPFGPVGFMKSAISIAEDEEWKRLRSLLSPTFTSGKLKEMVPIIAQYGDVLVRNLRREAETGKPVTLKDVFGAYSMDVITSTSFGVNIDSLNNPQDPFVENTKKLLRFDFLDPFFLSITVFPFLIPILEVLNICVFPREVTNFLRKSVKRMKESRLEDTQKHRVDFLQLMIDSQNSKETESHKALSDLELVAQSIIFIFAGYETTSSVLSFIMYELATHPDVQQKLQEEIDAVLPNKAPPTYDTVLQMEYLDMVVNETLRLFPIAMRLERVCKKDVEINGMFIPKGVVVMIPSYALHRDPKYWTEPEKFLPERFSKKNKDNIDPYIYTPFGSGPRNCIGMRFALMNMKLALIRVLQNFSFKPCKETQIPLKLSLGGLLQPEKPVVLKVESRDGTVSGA

Chain of 3',5'-cyclic-AMP phosphodiesterase 4B (Homo sapiens) (Q07343 whole entry, looked up): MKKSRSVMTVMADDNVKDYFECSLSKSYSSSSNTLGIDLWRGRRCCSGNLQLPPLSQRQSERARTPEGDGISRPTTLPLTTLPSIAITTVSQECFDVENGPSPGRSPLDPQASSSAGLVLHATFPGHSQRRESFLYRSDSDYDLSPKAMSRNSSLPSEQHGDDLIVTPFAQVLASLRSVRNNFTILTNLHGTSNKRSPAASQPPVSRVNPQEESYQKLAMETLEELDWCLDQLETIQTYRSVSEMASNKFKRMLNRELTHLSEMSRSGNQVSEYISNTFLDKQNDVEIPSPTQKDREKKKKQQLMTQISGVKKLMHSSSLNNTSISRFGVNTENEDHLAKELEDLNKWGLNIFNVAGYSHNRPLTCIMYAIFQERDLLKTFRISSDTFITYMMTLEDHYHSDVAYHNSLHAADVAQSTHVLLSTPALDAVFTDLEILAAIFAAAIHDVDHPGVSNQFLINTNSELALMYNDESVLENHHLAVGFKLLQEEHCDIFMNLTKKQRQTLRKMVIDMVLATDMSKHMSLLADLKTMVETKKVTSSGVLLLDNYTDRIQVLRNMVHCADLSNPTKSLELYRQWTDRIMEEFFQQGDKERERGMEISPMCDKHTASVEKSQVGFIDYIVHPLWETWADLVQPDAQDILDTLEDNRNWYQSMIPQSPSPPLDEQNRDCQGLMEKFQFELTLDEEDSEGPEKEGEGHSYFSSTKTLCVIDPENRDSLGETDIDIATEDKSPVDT
Chain of Cytochrome P450 1A2 (Homo sapiens) (P05177 whole entry, looked up): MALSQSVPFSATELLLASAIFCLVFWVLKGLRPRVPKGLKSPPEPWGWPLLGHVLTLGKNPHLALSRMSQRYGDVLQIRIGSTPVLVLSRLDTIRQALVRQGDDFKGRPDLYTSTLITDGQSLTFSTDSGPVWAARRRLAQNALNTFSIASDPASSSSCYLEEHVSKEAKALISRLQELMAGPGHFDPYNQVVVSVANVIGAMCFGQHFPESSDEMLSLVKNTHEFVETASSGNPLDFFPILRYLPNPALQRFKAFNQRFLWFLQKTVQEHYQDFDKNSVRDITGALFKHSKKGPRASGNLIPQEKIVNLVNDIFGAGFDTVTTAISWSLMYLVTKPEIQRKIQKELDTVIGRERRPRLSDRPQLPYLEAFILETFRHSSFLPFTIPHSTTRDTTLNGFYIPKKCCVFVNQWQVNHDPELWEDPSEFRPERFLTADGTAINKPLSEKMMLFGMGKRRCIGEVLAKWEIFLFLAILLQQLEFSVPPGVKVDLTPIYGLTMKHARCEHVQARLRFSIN
Chain of Lysosomal acid glucosylceramidase (Homo sapiens) (P04062 whole entry, looked up): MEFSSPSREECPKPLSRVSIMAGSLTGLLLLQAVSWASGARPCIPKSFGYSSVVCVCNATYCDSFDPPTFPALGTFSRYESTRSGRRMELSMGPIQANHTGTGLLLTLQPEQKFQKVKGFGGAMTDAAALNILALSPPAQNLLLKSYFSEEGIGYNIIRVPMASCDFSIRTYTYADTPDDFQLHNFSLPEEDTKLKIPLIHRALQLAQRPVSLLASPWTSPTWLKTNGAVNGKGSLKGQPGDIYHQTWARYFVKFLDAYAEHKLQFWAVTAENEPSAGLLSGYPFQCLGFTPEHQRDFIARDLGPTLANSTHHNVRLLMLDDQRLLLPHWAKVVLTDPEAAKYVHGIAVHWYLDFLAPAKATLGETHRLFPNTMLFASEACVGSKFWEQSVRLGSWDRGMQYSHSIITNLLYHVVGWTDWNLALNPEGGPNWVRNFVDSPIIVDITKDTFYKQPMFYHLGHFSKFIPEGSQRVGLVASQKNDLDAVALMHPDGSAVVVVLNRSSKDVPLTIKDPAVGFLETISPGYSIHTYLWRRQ
Chain of Glucocorticoid receptor (Homo sapiens) (P04150 whole entry, looked up): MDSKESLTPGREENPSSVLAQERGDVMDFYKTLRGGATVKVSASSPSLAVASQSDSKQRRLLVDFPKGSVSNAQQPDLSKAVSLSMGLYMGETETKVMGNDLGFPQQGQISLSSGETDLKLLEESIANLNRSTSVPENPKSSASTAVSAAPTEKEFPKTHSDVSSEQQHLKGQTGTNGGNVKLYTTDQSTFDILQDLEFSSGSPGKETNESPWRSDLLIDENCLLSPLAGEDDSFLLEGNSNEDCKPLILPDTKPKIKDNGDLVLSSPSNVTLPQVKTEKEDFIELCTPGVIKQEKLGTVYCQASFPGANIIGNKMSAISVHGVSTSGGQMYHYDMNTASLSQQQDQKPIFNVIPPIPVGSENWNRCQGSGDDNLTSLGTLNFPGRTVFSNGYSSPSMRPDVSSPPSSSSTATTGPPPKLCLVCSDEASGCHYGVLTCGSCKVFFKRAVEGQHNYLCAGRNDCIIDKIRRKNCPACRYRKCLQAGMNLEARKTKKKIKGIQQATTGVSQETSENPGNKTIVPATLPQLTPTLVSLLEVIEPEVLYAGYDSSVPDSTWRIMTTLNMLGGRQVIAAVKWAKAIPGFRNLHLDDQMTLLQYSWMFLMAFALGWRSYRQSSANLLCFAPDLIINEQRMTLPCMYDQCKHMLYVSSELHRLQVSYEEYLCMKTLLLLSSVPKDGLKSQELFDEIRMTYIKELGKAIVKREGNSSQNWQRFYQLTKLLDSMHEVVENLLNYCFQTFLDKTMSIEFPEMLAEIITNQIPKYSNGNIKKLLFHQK
Chain of Cytochrome P450 2D6 (Homo sapiens) (P10635 whole entry, looked up): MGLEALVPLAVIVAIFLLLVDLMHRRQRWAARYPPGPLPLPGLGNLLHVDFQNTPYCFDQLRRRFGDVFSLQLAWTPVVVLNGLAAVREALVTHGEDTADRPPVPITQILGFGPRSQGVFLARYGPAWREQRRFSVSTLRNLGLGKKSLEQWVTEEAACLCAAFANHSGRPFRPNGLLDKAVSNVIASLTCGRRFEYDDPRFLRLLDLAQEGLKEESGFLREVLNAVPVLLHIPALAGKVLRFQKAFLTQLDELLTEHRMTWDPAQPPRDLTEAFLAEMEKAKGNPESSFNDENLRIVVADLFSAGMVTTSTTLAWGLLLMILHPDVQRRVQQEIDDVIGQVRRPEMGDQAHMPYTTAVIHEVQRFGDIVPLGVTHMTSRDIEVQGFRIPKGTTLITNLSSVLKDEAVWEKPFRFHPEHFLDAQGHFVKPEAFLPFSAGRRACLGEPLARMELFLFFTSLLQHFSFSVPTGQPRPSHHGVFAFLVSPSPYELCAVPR

Regarding `COc1ccc2c(c1)N(CC[C@H]1CCCCN1C)c1ccccc1S2`, the Potency in test [1] was > 11.4 µM (inactive); in test [2], 1.26 µM (active); in [5], > 46 µM (inactive); in test [6], > 9.22 µM (inactive); in test [9], 0.0501 µM (active). The activity change, negative = inhibition in test [3] is -80.4% (active). For the same molecule, the activity, negative = inhibition in test [4] was -6.74% (inactive). The Potency entry in [7] and in test [8] was “inactive” throughout.
`O=c1ccnc(SCc2ccc(Cl)cc2)[nH]1`: the Potency in test [1] is > 11.4 µM (inactive); in test [5] it was > 46 µM (inactive); in test [6], > 9.22 µM (inactive). The Potency result in [2], in [7] and in test [8] was “inactive” throughout. In test [3], the activity change, negative = inhibition was 2.66% (inactive). Moreover, the activity, negative = inhibition in [4] was 6.94% (inactive).
Take `COc1cccc(Nc2ncc3ncc(=O)n(C4CC4)c3n2)c1`: the Potency in [1] is > 11.4 µM (inactive); in test [2] it was 0.631 µM (active); in [5] it was > 9.22 µM (inactive); in test [6] it was > 46 µM (inactive). Besides, the activity change, negative = inhibition in test [3] was -22.2% (inactive). In addition, the activity, negative = inhibition in test [4] is -24.1% (inactive). In addition, the Potency entry in test [7], in test [8] and in test [10] was “inactive” in each case.

(Values after PubChem BioAssay (NCATS).)
